Laboratory results: ChEMBL document CHEMBL1961873, “Compounds: GSK PKIS; Assays: Nanosyn kinase panel” (2012)

Experiments:
[1] = target: Rho-associated protein kinase 1 (Homo sapiens) (UniProt Q13464); conditions: at 1 µM;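 note: reported values are mean percent inhibition of ROCK1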
[2] = target: Rho-associated protein kinase 2 (Homo sapiens) (UniProt O75116); conditions: at 0.1 µM
[3] = target: Rho-associated protein kinase 2 (Homo sapiens) (UniProt O75116); conditions: at 1 µM
[4] = target: Ribosomal protein S6 kinase alpha-1 (Homo sapiens) (UniProt Q15418); conditions: at 0.1 µM
Ribosomal protein S6 kinase alpha-1 (Homo sapiens), sequence (Q15418 whole entry): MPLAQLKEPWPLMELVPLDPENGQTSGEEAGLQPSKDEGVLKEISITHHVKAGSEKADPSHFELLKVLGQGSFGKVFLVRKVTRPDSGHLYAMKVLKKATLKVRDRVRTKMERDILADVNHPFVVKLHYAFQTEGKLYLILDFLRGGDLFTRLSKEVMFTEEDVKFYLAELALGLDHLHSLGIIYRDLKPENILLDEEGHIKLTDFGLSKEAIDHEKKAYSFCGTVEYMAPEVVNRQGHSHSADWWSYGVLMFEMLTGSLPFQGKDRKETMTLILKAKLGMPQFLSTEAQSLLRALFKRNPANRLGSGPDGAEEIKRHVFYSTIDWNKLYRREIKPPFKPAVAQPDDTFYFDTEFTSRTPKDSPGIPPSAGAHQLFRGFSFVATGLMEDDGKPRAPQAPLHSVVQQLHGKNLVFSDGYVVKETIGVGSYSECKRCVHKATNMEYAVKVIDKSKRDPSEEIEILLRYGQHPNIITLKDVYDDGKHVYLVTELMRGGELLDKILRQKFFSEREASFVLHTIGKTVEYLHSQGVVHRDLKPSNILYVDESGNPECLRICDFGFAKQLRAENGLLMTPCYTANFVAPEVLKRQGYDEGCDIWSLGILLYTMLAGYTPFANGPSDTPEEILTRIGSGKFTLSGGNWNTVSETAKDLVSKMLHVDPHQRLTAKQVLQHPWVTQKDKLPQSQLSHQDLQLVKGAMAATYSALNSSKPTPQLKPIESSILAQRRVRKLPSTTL

[5] = target: Ribosomal protein S6 kinase alpha-1 (Homo sapiens) (UniProt Q15418); conditions: at 1 µM
[6] = target: Ribosomal protein S6 kinase alpha-3 (Homo sapiens) (UniProt P51812); conditions: at 0.1 µM
Ribosomal protein S6 kinase alpha-3 (Homo sapiens), sequence (P51812 whole entry): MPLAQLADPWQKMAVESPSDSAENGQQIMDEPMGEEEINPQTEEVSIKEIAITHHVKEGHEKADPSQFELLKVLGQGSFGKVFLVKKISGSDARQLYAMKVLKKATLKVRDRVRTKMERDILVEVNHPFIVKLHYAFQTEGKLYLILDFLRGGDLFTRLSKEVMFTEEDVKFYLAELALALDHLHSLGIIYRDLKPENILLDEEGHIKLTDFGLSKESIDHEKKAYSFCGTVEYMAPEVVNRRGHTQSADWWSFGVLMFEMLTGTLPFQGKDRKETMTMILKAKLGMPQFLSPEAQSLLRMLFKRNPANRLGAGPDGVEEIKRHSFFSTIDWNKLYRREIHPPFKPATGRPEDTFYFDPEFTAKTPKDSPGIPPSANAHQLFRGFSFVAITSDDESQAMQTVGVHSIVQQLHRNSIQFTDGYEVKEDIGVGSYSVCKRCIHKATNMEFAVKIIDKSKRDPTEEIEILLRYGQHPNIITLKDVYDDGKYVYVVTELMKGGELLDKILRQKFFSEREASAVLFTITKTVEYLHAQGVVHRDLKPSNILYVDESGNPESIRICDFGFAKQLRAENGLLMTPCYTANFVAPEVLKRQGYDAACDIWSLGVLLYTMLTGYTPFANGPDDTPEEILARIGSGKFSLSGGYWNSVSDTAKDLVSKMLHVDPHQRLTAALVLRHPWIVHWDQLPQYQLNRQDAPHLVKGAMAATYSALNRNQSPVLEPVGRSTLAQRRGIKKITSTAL

[7] = target: Ribosomal protein S6 kinase alpha-3 (Homo sapiens) (UniProt P51812); conditions: at 1 µM
[8] = target: Ribosomal protein S6 kinase alpha-2 (Homo sapiens) (UniProt Q15349); conditions: at 0.1 µM
Ribosomal protein S6 kinase alpha-2 (Homo sapiens), sequence (Q15349 whole entry): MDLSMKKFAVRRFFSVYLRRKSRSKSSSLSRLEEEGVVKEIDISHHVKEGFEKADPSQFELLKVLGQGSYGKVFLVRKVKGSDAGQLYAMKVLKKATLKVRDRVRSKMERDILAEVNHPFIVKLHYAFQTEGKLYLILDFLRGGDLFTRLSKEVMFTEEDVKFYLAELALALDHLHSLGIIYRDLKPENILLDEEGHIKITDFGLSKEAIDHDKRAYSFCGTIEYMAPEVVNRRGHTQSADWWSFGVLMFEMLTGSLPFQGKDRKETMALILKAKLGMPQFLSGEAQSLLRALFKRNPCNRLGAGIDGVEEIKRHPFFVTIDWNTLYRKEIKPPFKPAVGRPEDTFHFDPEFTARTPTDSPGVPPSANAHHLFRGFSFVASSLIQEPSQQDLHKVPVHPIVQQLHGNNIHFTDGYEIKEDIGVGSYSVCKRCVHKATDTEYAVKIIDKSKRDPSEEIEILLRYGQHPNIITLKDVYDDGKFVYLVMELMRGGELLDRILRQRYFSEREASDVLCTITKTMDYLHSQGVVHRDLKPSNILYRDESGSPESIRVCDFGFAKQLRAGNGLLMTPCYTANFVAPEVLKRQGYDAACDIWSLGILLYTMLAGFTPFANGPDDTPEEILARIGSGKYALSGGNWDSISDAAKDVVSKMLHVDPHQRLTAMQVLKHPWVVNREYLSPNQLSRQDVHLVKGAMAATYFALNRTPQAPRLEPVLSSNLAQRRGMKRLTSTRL

[9] = target: Ribosomal protein S6 kinase alpha-2 (Homo sapiens) (UniProt Q15349); conditions: at 1 µM
[10] = target: Ribosomal protein S6 kinase alpha-6 (Homo sapiens) (UniProt Q9UK32); conditions: at 0.1 µM
[11] = target: Ribosomal protein S6 kinase alpha-6 (Homo sapiens) (UniProt Q9UK32); conditions: at 1 µM
[12] = target: T1, Serine/threonine-protein kinase Sgk1 (Homo sapiens) (UniProt O00141); conditions: at 0.1 µM
T1 sequence (whole entry): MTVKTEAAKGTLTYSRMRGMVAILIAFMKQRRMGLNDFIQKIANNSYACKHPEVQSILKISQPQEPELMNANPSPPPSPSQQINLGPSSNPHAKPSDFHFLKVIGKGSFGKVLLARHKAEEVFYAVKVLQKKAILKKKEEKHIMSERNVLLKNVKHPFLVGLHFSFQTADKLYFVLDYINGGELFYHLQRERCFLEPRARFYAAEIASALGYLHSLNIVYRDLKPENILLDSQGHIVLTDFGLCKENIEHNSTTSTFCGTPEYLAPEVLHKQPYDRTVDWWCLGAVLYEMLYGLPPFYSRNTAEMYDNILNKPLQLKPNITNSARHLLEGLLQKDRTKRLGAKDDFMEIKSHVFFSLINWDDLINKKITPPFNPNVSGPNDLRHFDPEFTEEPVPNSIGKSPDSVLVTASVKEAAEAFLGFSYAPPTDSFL

[13] = target: T1, Serine/threonine-protein kinase Sgk1 (Homo sapiens); conditions: at 1 µM
[14] = target: T2, Serine/threonine-protein kinase Sgk2 (Homo sapiens) (UniProt Q9HBY8); conditions: at 0.1 µM
T2 sequence (whole entry): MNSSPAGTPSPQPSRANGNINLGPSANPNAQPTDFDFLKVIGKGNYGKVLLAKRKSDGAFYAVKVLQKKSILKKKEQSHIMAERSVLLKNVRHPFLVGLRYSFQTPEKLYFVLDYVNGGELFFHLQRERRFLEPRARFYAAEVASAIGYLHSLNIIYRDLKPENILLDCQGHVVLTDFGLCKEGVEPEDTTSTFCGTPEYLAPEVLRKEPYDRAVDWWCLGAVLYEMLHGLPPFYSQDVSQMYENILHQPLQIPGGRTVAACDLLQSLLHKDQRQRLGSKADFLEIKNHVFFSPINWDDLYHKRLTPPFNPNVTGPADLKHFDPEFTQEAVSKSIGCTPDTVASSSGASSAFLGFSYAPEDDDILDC

[15] = target: T2, Serine/threonine-protein kinase Sgk2 (Homo sapiens); conditions: at 1 µM
[16] = target: T3, Serine/threonine-protein kinase Sgk3 (Homo sapiens) (UniProt Q96BR1); conditions: at 0.1 µM
T3 sequence (whole entry): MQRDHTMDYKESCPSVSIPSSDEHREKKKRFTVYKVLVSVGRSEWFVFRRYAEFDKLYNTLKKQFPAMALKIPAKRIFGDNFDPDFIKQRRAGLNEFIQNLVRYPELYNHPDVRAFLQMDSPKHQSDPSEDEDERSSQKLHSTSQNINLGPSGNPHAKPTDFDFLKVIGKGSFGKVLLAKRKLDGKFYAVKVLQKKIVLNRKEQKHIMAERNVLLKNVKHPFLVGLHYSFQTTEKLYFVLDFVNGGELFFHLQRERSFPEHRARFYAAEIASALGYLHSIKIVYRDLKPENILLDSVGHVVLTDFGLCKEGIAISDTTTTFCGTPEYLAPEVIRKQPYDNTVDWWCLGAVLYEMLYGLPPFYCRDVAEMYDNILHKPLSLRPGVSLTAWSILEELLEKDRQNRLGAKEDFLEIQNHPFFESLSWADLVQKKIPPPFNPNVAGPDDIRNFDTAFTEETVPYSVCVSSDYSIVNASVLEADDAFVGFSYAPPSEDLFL

[17] = target: T3, Serine/threonine-protein kinase Sgk3 (Homo sapiens); conditions: at 1 µM
[18] = target: 5'-AMP-activated protein kinase catalytic subunit alpha-1 (Homo sapiens) (UniProt Q13131); conditions: at 0.1 µM
5'-AMP-activated protein kinase catalytic subunit alpha-1 (Homo sapiens), sequence (Q13131 whole entry, looked up): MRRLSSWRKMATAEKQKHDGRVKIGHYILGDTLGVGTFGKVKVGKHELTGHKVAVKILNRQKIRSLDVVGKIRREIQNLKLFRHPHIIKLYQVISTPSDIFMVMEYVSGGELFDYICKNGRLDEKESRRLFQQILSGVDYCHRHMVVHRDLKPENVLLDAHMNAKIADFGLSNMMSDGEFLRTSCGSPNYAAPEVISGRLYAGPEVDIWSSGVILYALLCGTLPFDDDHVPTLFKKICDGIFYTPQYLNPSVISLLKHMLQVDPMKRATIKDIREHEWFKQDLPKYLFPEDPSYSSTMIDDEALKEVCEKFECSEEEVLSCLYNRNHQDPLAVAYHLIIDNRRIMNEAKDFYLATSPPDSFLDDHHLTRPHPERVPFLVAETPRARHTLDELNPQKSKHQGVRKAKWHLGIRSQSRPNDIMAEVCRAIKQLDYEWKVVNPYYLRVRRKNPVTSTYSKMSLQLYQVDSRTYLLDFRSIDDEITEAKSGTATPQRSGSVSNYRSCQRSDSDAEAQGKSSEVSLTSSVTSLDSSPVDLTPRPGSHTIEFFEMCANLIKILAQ

[19] = target: 5'-AMP-activated protein kinase catalytic subunit alpha-1 (Homo sapiens) (UniProt Q13131); conditions: at 1 µM
[20] = target: 5'-AMP-activated protein kinase catalytic subunit alpha-2 (Homo sapiens) (UniProt P54646); conditions: at 0.1 µM;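 note: mean inhibition measured on the AMPK complex of alpha2, beta1 and gamma1 subunits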
5'-AMP-activated protein kinase catalytic subunit alpha-2 (Homo sapiens), sequence (P54646 whole entry, looked up): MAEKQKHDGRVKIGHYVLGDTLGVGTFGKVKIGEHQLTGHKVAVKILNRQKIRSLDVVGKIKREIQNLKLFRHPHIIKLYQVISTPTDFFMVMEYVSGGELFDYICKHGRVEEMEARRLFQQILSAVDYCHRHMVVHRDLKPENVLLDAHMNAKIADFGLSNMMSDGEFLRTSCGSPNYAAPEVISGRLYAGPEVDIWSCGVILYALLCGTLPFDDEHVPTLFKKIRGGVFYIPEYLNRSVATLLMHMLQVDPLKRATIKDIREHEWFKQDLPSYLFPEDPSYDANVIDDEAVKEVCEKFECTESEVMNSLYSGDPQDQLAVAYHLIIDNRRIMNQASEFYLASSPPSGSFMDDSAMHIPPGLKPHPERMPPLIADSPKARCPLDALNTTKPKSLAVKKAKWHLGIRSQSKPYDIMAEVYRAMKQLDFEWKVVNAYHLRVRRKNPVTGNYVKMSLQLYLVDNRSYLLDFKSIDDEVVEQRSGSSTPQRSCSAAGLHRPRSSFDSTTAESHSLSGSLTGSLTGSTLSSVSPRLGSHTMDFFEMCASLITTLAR

Rho-associated protein kinase 2 (Homo sapiens), sequence (O75116 whole entry, looked up): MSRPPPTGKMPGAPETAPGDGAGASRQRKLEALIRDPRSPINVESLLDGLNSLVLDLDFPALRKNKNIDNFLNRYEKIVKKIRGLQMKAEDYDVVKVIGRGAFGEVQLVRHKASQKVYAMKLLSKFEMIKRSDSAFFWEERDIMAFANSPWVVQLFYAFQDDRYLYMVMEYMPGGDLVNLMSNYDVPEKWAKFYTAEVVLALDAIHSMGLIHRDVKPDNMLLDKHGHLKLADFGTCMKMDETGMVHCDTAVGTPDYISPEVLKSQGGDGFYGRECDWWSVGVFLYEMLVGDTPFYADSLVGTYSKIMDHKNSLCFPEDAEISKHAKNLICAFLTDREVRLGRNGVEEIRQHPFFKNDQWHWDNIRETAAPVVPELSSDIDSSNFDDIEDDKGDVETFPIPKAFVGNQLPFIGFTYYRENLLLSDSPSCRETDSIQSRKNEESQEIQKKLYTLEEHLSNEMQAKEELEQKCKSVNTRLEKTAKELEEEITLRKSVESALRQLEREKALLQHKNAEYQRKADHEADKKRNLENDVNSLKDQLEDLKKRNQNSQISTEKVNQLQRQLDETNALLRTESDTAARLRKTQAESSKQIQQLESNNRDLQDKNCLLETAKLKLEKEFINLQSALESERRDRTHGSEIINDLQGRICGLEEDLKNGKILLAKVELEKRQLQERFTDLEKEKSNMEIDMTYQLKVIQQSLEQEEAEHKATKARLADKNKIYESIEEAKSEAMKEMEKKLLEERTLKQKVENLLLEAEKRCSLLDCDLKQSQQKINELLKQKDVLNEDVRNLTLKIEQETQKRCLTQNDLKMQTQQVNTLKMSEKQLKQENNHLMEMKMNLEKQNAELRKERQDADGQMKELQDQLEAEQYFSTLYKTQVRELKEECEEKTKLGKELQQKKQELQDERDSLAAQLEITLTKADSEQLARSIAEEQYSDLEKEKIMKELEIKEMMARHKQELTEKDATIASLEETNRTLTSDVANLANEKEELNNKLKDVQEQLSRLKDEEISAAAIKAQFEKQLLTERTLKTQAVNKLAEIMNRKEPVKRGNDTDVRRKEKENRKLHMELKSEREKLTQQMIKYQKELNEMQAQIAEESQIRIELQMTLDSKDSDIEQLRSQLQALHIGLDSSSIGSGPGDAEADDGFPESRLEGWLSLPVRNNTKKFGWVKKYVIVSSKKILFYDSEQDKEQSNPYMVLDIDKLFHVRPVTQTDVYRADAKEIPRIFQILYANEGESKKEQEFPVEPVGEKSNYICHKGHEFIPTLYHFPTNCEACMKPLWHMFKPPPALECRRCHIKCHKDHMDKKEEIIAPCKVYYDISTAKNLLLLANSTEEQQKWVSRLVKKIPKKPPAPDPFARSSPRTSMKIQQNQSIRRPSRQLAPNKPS

| SMILES | inhibition [1] [%] | inhibition [2] [%] | inhibition [3] [%] | inhibition [4] [%] | inhibition [5] [%] | inhibition [6] [%] | inhibition [7] [%] | inhibition [8] [%] | inhibition [9] [%] | inhibition [10] [%] | inhibition [11] [%] | inhibition [12] [%] | inhibition [13] [%] | inhibition [14] [%] | inhibition [15] [%] | inhibition [16] [%] | inhibition [17] [%] | inhibition [18] [%] | inhibition [19] [%] | inhibition [20] [%] |
| --- | --- | --- | --- | --- | --- | --- | --- | --- | --- | --- | --- | --- | --- | --- | --- | --- | --- | --- | --- | --- |
| CCn1c(-c2nonc2N)nc2c(C#CC(C)(C)O)nc(CN3CCCC3)cc21 | 0.94 | 0.14 | 1.51 | 2.05 | 1.13 | 1.08 | 2.37 | -0.08 | 0.59 | 0.28 | 0.64 | -0.45 | 0.58 | 0.87 | -0.61 | 0.78 | 0.63 | 2.98 | 3.34 | 2.04 |
| CS(=O)(=O)CCN(CC#N)Cc1ccc(-c2ccc3ncnc(Nc4ccc(OCc5cccc(F)c5)c(Cl)c4)c3c2)o1 | 1.43 | 0.1 | 0.19 | -0.47 | -0.29 | -1.25 | -1.73 | 0.79 | 0.34 | -0.25 | -0.88 | 3.63 | 0.86 | 1.72 | -1.45 | 0.78 | 3.35 | 3.45 | 0.16 | 3.89 |
| Cc1ccc(C(=O)NC2CCCCC2)cc1-c1ccc(C(=O)NCC2CC2)cc1 | 1.55 | 1.31 | 1.7 | 1.59 | 0.15 | 1.12 | 0.57 | -1.41 | 0.27 | -0.04 | 1.2 | 3.14 | 2.69 | 1.32 | -1.56 | 2.99 | 0.67 | 2.86 | 0.6 | 3.32 |
| NC(=O)c1cccc(Nc2nccc(Nc3cccc4[nH]ncc34)n2)c1 | 7.57 | 1.22 | 13.4 | -0.17 | 7.69 | -0.11 | 8.36 | -1.89 | 2.72 | 0.56 | 9.04 | -1.84 | 1.71 | -4.35 | -0.81 | -4.06 | -1.36 | 3.35 | 18.5 | 2.4 |
| CCn1c(-c2nonc2N)nc2cncc(C(=O)N3CC[C@H](N)C3)c21 | – | 74.9 | 83.5 | 44.6 | 75.8 | 31.3 | 69.9 | 18.3 | 65.9 | 6.13 | 25 | 7.33 | 29.4 | 6.54 | 44.6 | 19.6 | 68.1 | 4.01 | 6.61 | 4.72 |
| CC(=O)Nc1cccc(C#Cc2cncnc2Nc2ccc(OCc3cccc(F)c3)c(Cl)c2)n1 | 1.22 | 3.13 | 6.65 | 3.35 | 5.09 | 1.72 | 4.03 | -1.11 | 0.12 | 0.1 | -0.14 | 1.53 | 5.43 | 1.09 | -1 | 2.07 | 4.12 | -0.86 | 3.32 | -1.09 |
| Cc1nn(C)c2cc(N(C)c3ccnc(Nc4cccc(S(N)(=O)=O)c4)n3)ccc12 | 2.24 | 2.09 | 3.32 | 1.77 | 3.73 | 1.39 | 6.38 | 2.93 | 4.46 | 2.03 | 6.01 | 3.21 | 3.89 | -0.4 | 5.81 | 3.28 | 6.89 | 1.01 | 1.93 | 2.68 |
| COc1cc2ncn(-c3cc(OCc4ccccc4Cl)c(C(N)=O)s3)c2cc1OC | 0.6 | -0.16 | 2.11 | 0.91 | 3.5 | 0.95 | 7.69 | 1.46 | 8.47 | 2.26 | 17.2 | 0.97 | 1.67 | 0.56 | 0.22 | 2.12 | 0.41 | 1.36 | 10.7 | 4.07 |
| CN1CCC(C(=O)Nc2n[nH]c3nnc(-c4ccccc4)cc23)CC1 | 1.3 | 3.27 | 7.43 | 2.04 | 3.41 | 1.58 | 3.98 | 2.42 | 3.15 | 0.86 | 1.86 | 3.01 | 6.62 | 4.36 | 3.52 | 2.89 | 5.04 | 5.95 | 5.95 | 4.12 |
| COc1cc(C=NNc2ncnc3c2cnn3-c2ccccc2)ccc1O | 3.41 | 1.64 | 8.94 | 1.65 | 7.83 | 1.16 | 6.18 | 2.26 | 7.02 | 0.33 | 6.36 | 4.35 | 12.3 | 1.73 | 12.3 | 1.97 | 1.32 | 2.74 | 4.76 | 0.75 |
| CC1=C(C(=O)Nc2ccc3[nH]ncc3c2)C(c2ccc(Cl)c(Cl)c2)CC(=O)N1 (centres undefined) | 91.8 | 71.2 | 89.9 | 3.44 | 23.6 | 1.88 | 18.9 | 0.64 | 13.2 | 0.12 | 5.82 | 0.54 | 6.57 | 0.96 | 8.76 | 1.38 | 10.8 | 6.35 | 34.8 | 1.12 |
| CCCN1CCC(Oc2cc(Nc3nc(Nc4cccc(F)c4C(N)=O)c4cc[nH]c4n3)c(OC)cc2Cl)CC1 | 8.85 | 1.22 | 7.48 | 0.01 | 7.33 | 0.89 | 3.26 | -0.12 | 0.95 | 1.35 | 4.14 | 0.54 | 0.96 | 0.41 | 1.93 | -0.88 | -2.21 | 3.28 | 8.12 | 1.83 |
| COc1ccc(COc2ccc(Cc3cnc(N)nc3N)cc2OC)cc1 | 2.94 | 1.54 | -1.22 | 1.36 | -1.81 | 0.78 | -0.8 | 0.01 | -1 | 0.69 | -0.61 | 5.08 | 1.31 | 4.24 | 3 | 2.57 | 1.28 | -0.17 | -0.28 | 2.65 |
